{
  "source": "the OligoGym collection",
  "data": [
    {"biological_target": "CD27", "assay": "pooled miR-30 sensor sort-seq; sequence = guide strand", "details": "shRNA", "values": [
      {"sequence": "TTTCGCAGCAGGAAGTGTGTTT", "sensor-assay potency score (higher = more potent)": 0.0361},
      {"sequence": "TTTTCGGTAATCCTCCTGGATG", "sensor-assay potency score (higher = more potent)": -1.32},
      {"sequence": "ATGCGAATAAAATCGGAGCTGC", "sensor-assay potency score (higher = more potent)": -0.25},
      {"sequence": "TTCTATGCTGGTCACAGTCCTT", "sensor-assay potency score (higher = more potent)": -1.06},
      {"sequence": "TTTGATCTATATTTCCTTCGTT", "sensor-assay potency score (higher = more potent)": 0.393},
      {"sequence": "TTTGTTTGATCTATATTTCCTT", "sensor-assay potency score (higher = more potent)": 0.303}
    ]},
    {"biological_target": "CD300E", "assay": "pooled miR-30 sensor sort-seq; sequence = guide strand", "details": "shRNA", "values": [
      {"sequence": "ACTGTCTGAATTTTGCACCAGT", "sensor-assay potency score (higher = more potent)": -0.28},
      {"sequence": "TTGGTCTCCACAATGCTCTCAC", "sensor-assay potency score (higher = more potent)": 0.408},
      {"sequence": "TTGGGGTTGTAATTGCTGGGGA", "sensor-assay potency score (higher = more potent)": -0.0469},
      {"sequence": "ATGACGTGTCGTACTGTCCTCG", "sensor-assay potency score (higher = more potent)": -0.632},
      {"sequence": "ATCATCTTCATTGAGGTTCTGC", "sensor-assay potency score (higher = more potent)": 0.407},
      {"sequence": "TTGTACATGCTCTCATACTGAC", "sensor-assay potency score (higher = more potent)": -0.406},
      {"sequence": "TTTGGGTCAACACCTCCCCGGT", "sensor-assay potency score (higher = more potent)": -1.29},
      {"sequence": "TCACATGACGTGTCGTACTGTC", "sensor-assay potency score (higher = more potent)": 0.205},
      {"sequence": "TTTTGGGTCAACACCTCCCCGG", "sensor-assay potency score (higher = more potent)": -0.887},
      {"sequence": "TGAATTTTGGGTCAACACCTCC", "sensor-assay potency score (higher = more potent)": -1.03},
      {"sequence": "TGGTCTCTGATGGACACGCGGC", "sensor-assay potency score (higher = more potent)": -1.67},
      {"sequence": "ATACTGACACCACACTGTCAGA", "sensor-assay potency score (higher = more potent)": -1.71}
    ]},
    {"biological_target": "CD300LG", "assay": "pooled miR-30 sensor sort-seq; sequence = guide strand", "details": "shRNA", "values": [
      {"sequence": "TTTTCTTCATCATTTTTCCAAA", "sensor-assay potency score (higher = more potent)": -1.26},
      {"sequence": "TTCTTCTTCTGCATAGATGGTG", "sensor-assay potency score (higher = more potent)": -0.287},
      {"sequence": "TAGATGGTGCCAGAGCAGCGAG", "sensor-assay potency score (higher = more potent)": -1.7},
      {"sequence": "TCTGTGTTAGACACCTACGTGC", "sensor-assay potency score (higher = more potent)": 0.23},
      {"sequence": "TCCTGCACCAGTACTTCCGGTG", "sensor-assay potency score (higher = more potent)": -1.28},
      {"sequence": "TCTTCTGCATAGATGGTGCCAG", "sensor-assay potency score (higher = more potent)": -0.529},
      {"sequence": "TTCCTGCACCAGTACTTCCGGT", "sensor-assay potency score (higher = more potent)": -1.16},
      {"sequence": "TTCCCTGTAGGTGCACTGCAGG", "sensor-assay potency score (higher = more potent)": -0.985},
      {"sequence": "TCTTCTTCTGCATAGATGGTGC", "sensor-assay potency score (higher = more potent)": -0.808},
      {"sequence": "TTCTACTTTTCTCTCTAGCCAC", "sensor-assay potency score (higher = more potent)": -0.61},
      {"sequence": "TATCCCTGCAATGTGCACCTGA", "sensor-assay potency score (higher = more potent)": 0.23},
      {"sequence": "TTGGTGTCGCAGACAGAGCAGA", "sensor-assay potency score (higher = more potent)": -1.29}
    ]},
    {"biological_target": "CD320", "assay": "pooled miR-30 sensor sort-seq; sequence = guide strand", "details": "shRNA", "values": [
      {"sequence": "TTCCGGGAGGATCTCATTGGTT", "sensor-assay potency score (higher = more potent)": -1.44},
      {"sequence": "ATGCAGTCATCGCTCAGCGTGC", "sensor-assay potency score (higher = more potent)": -1.64},
      {"sequence": "AATGCAGTCATCGCTCAGCGTG", "sensor-assay potency score (higher = more potent)": -1.16},
      {"sequence": "TCTCATTGGTTCCACAGCCGAG", "sensor-assay potency score (higher = more potent)": -1.57},
      {"sequence": "TTCTGTTCTGACAGCAGCAGGG", "sensor-assay potency score (higher = more potent)": -0.457},
      {"sequence": "TCGCTGCAGTCCAAGTCCCTGT", "sensor-assay potency score (higher = more potent)": -1.39},
      {"sequence": "TAGTCCGAGGCCGAGCAGCAGC", "sensor-assay potency score (higher = more potent)": -1.57},
      {"sequence": "TCTGTTCTGACAGCAGCAGGGA", "sensor-assay potency score (higher = more potent)": -0.673},
      {"sequence": "TTGCGCAGTTTCTTGTCAGTTC", "sensor-assay potency score (higher = more potent)": -0.101},
      {"sequence": "TCATCGCTGCCATCGCTGCAGT", "sensor-assay potency score (higher = more potent)": -1.32}
    ]}
  ]
}
